Each structure is given as a SMILES string. Results filed as inconclusive are left out. The source made the active and inactive calls. How the source made its calls: active means hit-call score of the fitted dose curve at least 0.9, where 1 is the maximum; inconclusive means response in the unintended direction; inactive means score below 0.9.

In PubChem BioAssay (EPA / NIEHS) one finds outcome and AC50 data, which are given here for 37 molecules.

The target in the assay is human Vitamin D Receptor (VDR), VDR (gene 7421) (UniProt P11473). Briefly: ATG_VDR_TRANS: Attagene TRANS-FACTORIAL HepG2 Assay for human Vitamin D Receptor (VDR) (AID 2283022). The method, boiled down: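 RT-PCR/capillary electrophoresis read-out of reporter mRNA induction in transiently transfected HepG2; 24 h dosing; chimeric NR-Gal4 (TRANS format); gain-of-signal fit against DMSO baseline.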
human Vitamin D Receptor (VDR), VDR (gene 7421), sequence (P11473 whole entry, looked up, the tested form may be a part): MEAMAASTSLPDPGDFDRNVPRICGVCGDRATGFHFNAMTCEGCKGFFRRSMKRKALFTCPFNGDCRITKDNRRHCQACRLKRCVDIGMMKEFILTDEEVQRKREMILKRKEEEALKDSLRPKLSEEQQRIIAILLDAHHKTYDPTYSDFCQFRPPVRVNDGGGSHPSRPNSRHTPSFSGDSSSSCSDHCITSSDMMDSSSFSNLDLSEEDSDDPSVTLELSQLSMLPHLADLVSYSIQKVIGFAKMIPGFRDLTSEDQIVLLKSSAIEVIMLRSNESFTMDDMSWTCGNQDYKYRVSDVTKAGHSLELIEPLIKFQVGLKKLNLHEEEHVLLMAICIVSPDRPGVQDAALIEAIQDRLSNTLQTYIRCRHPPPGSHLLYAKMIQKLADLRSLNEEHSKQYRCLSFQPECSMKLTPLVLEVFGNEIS
On to `Oc1cccc2c(O)cccc12`, for which the result was inactive.

For `FCOC(C(F)(F)F)C(F)(F)F`, the molecule was called inactive.

For `O=C(F)C(F)(F)C(F)(F)C(F)(F)C(=O)F`, the outcome was inactive.

`O=S(=O)(O)c1ccc2cc(O)ccc2c1`: the outcome was inactive.

For the molecule `O=C1Cc2ccccc2N1c1c(Cl)cccc1Cl`, the molecule was classed as inactive.

In the case of `O=S(=O)(O)c1ccccc1`, the result was inactive.

For the molecule `C[N+](C)(CCCNS(=O)(=O)CCC(F)(F)C(F)(F)C(F)(F)C(F)(F)C(F)(F)C(F)(F)F)CC(=O)[O-]`, the call was inactive.

Take `C=C(c1ccc(C(=O)O)cc1)c1cc2c(cc1C)C(C)(C)CCC2(C)C`: the outcome was inactive.

On to `C=CC(F)(F)C(F)(F)C(F)(F)C(F)(F)F`, for which the molecule was called inactive.

With `CCCCc1ccc2ccccc2c1S(=O)(=O)O`, the molecule was classed as inactive.

Consider `Cn1sccc1=O`, for which the outcome was inactive.

With `CC(C)c1c(C(=O)Nc2ccccc2)c(-c2ccccc2)c(-c2ccc(F)cc2)n1CC[C@@H](O)C[C@@H](O)CC(=O)O`, the molecule was called inactive.

Regarding `CCCCCCCCC1CCC(=O)O1` (configuration not stated), the molecule was called inactive.

As to `CCCCCCCC(OC)OC`, the molecule was classed as inactive.

Regarding `FC(F)(F)C1(F)C(F)(F)C(F)(F)C(F)(F)C1(F)F`, the outcome was inactive.

In the case of `C=CC(=O)OCCC(F)(F)C(F)(F)C(F)(F)C(F)(F)C(F)(F)C(F)(F)F`, the outcome was inactive.

For the molecule `C=CC(=O)OCC(CO)(COCC(COC(=O)C=C)(COC(=O)C=C)COC(=O)C=C)COC(=O)C=C`, the molecule was called inactive.

Regarding `CC1CCC(CO)CC1` (configuration not stated), the call was inactive.

On to `c1cc2cccc3c4cccc5cccc(c(c1)c23)c54`, for which the call was inactive.

`Brc1cc(Br)c(Oc2c(Br)cc(Br)c(Br)c2Br)cc1Br`: the outcome was inactive.

Consider `CCC(C)c1nccnc1OC` (configuration not stated), for which the call was inactive.

For `CCOC(OCC)C(=O)c1ccccc1`, the molecule was classed as inactive.

With `NS(=O)(=O)O`, the result was inactive.

Consider `CC(C)(O)C(=O)c1ccccc1`, for which the molecule was classed as inactive.

Regarding `O=c1cc(-c2ccccc2)oc2ccc3ccccc3c12`, the outcome was inactive.

Consider `O=C(Nc1cccc([N+](=O)[O-])c1)c1cc2ccccc2cc1O`, for which the outcome was inactive.

For the molecule `C=CCOCC(CO)(CO)CO`, the molecule was called inactive.

Take `CC(C)(C)c1ccc(CCC=O)cc1`: the outcome was inactive.

As for `CCCCCCCCCCCC[N+](C)(C)CCCCCCCCCCCC`, the outcome was inactive.

Take `CCCCCCCCC(C)=O`: the outcome was inactive.

For `FC(OC(F)(F)C(F)(F)C(F)(F)F)C(F)(F)F` (configuration not stated), the outcome was inactive.

Take `c1ccc(CNc2ncnc3c2ncn3C2CCCCO2)cc1` (configuration not stated): the molecule was called inactive.

For the molecule `CC(=O)CC(C)C`, the outcome was inactive.

For `CC(C)CCOCCC(C)C`, the call was inactive.

With `CCc1cccc(CC)c1NC(=O)C(=O)O`, the molecule was classed as inactive.

One may read the AC50 as the concentration giving half of the maximal activity seen. On to `CC1COCc2cc3c(cc21)C(C)(C)C(C)C3(C)C` (configuration not stated), for which the AC50 was 128 µM (active).

On to `Cc1ccc(C)c(S(=O)(=O)O)c1`, for which the call was inactive.
